According to PubChem BioAssay AID1508635 (National Center for Advancing Translational Sciences (NCATS), 2021):
Inconclusive results are not listed. Unmarked numbers belong to inactive results. Active and inactive are the calls of the source. Calls come from the whole dose curve; as a rule, active = well fitted inhibition curve with a large enough effect; inconclusive = small, poorly fitted or top-dose-only effect; inactive = no such curve, though single readings can be large or run the other way.

Tested on: zebrafish Abcb4 (ABCB1 homolog)
Experiment: qHTS for characterization and localization of zebrafish homologs of the human ABCB1 multidrug transporter: ABCB4 transfected cells
Outline: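 Empty-vector, P-gp-overexpressing MDR-19 and zebrafish abcb4- or abcb5-transfected cells were exposed to ~90 P-gp substrates at varying concentrations for 72 h at 37C. Viability was read by CellTiter-Glo luminescence; cytotoxic meant inhibitory curve class, >50% maximal response and AC50 < 10 uM.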

Cc1[nH]c2ccccc2c1CCNCc1ccc(/C=C/C(=O)NO)cc1
Potency: 2.96 µM (active)

CCC(C)C(=O)OC1CC(O)C23C4OCC5(C(O)CC2C1(C)C(O)O4)C3C(=O)C(O)C1(C)C(O)(c2ccoc2)CC2OC251 (stereo unspecified)
Potency: inactive

COc1ccc(CC2C(=O)NC(C)C(=O)N(C)C3Cc4ccc(cc4)Oc4cc(ccc4OC4OC(CO)C(O)C(O)C4O)CC(C(=O)NC(C)C(=O)NC(C)C(=O)N2C)N(C)C3=O)cc1 (stereo unspecified)
Potency: inactive

CCc1cccc(CC)c1NC(=O)N1Cc2[nH]nc(NC(=O)c3ccc(N4CCN(C)CC4)cc3)c2C1
Potency: inactive

CC(NCc1ccc2c(c1)nc(NC(=O)c1ccc(-c3cn[nH]c3)s1)n2CC(C)(C)O)C(C)(C)C (stereo unspecified)
Potency: 6.62 µM (active)

COc1cc2ncn(-c3cc(OCc4ccccc4C(F)(F)F)c(C(N)=O)s3)c2cc1OC
Potency: 19.1 µM (active)

CC(C)C[C@H](NC(=O)[C@H](CCc1ccccc1)NC(=O)CN1CCOCC1)C(=O)N[C@@H](Cc1ccccc1)C(=O)N[C@@H](CC(C)C)C(=O)[C@@]1(C)CO1
Potency: 2.35 µM (active)

Cc1ccc(C(=O)N(CCCN)[C@@H](c2oc3cc(Cl)ccc3c(=O)c2Cc2ccccc2)C(C)C)cc1
Potency: 20.9 µM (active)

C=CCn1c(=O)c2cnc(Nc3ccc(N4CCN(C)CC4)cc3)nc2n1-c1cccc(C(C)(C)O)n1
Potency: 4.18 µM (active)

C[C@@H]1O[C@@H](O[C@H]2[C@@H](OC(=O)[C@]34CCC(C)(C)CC3C3=CCC5[C@@]6(C)C[C@H](O)[C@H](O[C@@H]7O[C@H](CO)[C@@H](O)[C@H](O)[C@H]7O[C@@H]7OC[C@@H](O)[C@H](O)[C@H]7O)[C@@](C)(C(=O)O)C6CC[C@@]5(C)[C@]3(C)CC4)OC[C@H](O)[C@@H]2O)[C@H](O)[C@H](O)[C@H]1O[C@@H]1OC[C@@H](O)[C@H](O)[C@H]1O (stereo partly specified)
activity change, negative = inhibition: -5.3% [at 8.96 µM]

CCc1c(O)cc(O)c(C(=O)c2ccc(OCCN3CCOCC3)c(OC)c2)c1CC(=O)N(CCOC)CCOC
Potency: inactive
